From the supplement of paper PMC13380429

Test system: Vero E6 infected with SARS-CoV-2
Test: inhibition of SARS-CoV-2 cytopathic effect; higher = more antiviral protection, active = above 15
Settings: 48 h

Measured: inhibition of SARS-CoV-2 cytopathic effect

O=c1c(O)c(-c2ccc(O)c(O)c2)oc2cc(O)ccc12 [fisetin]
inactive: 1 nM 0.55% | 8.33 nM -1.12% | 100 nM 0.7% | 833.33 nM -0.95% | 10000 nM -1.68%

Nc1ccc(S(N)(=O)=O)cc1 [sulfanilamide]
inactive: 1 nM -4.21% | 8.33 nM -0.69% | 100 nM 4.19% | 833.33 nM 2.93% | 10000 nM 1.32%

Fc1ccccc1CNCc1ccc(-c2ccnc3[nH]ccc23)cc1
inactive: 1 nM 4.68% | 8.33 nM 2.19% | 100 nM 0.04% | 833.33 nM -1.5% | 10000 nM -7.9%

CC(C)c1ccc(CC(=O)N2CCC[C@@H](c3cccc(OC(C)(C)C(=O)O)c3)C2)cc1
inactive: 1 nM 0.54% | 8.33 nM 0.54% | 100 nM -0.36% | 833.33 nM 1.87% | 10000 nM -0.15%

OCCN1CCN(CCCN2c3ccccc3Sc3ccc(C(F)(F)F)cc32)CC1 [fluphenazine]
active: 10000 nM 20.5%
inactive: 1 nM -8.05% | 8.33 nM -7.65% | 100 nM -6.69% | 833.33 nM -9.7%

CC(C)OC(=O)CNC(=O)[C@H](CS)NC(=O)CC[C@H](N)C(=O)O [glutathione-monoisopropyl-ester]
inactive: 1 nM -0.48% | 8.33 nM 2.43% | 100 nM -0.65% | 833.33 nM 0.55% | 10000 nM 2.32%

COc1cc2cc(c1Cl)N(C)C(=O)C[C@H](OC(=O)C(C)C)[C@]1(C)O[C@@H]1[C@H](C)[C@@H]1C[C@@](O)(NC(=O)O1)[C@H](OC)/C=C/C=C(\C)C2 [ansamitocin-p-3]
inactive: 1 nM 2.87% | 8.33 nM -1.3% | 100 nM -3.14% | 833.33 nM -0.53% | 10000 nM 0.75%

CC(=O)Oc1ccc(C(c2ccc(OC(C)=O)cc2)c2ccccn2)cc1 [bisacodyl]
inactive: 1 nM 0.11% | 8.33 nM -1.99% | 100 nM -2.25% | 833.33 nM 1.04% | 10000 nM 2.49%

N[C@@H](C(=O)O)c1ccc(C(=O)O)c(O)c1 (racemic) [4-carboxy-3-hydroxyphenylglycine-(RS)]
inactive: 1 nM -0.15% | 8.33 nM -0.33% | 100 nM 0.94% | 833.33 nM -0.355% | 10000 nM -0.565%

COc1cc(N)c(Cl)cc1C(=O)CCC1CCN(CCNS(C)(=O)=O)CC1
inactive: 1 nM -0.46% | 8.33 nM -0.03% | 100 nM 0.79% | 833.33 nM 0.95% | 10000 nM -0.74%

CC1(CN2CCC(n3c(=O)[nH]c4ccccc43)CC2)OCc2ccccc2-n2cccc21 (stereo not given) [zaldaride]
inactive: 1 nM 4.94% | 8.33 nM -0.44% | 100 nM 4.25% | 833.33 nM -2.81% | 10000 nM -4.06%

CC(C)COc1ccc(CNC(=O)N(Cc2ccc(F)cc2)C2CCN(C)CC2)cc1 [pimavanserin]
active: 10000 nM 24%
inactive: 1 nM -1.81% | 8.33 nM -0.8% | 100 nM 0.2% | 833.33 nM -0.47%

Oc1ccc2ccccc2c1Cc1c(O)ccc2ccccc12
inactive: 1 nM 2.61% | 8.33 nM -1.04% | 100 nM 2.9% | 833.33 nM -1.96% | 10000 nM 5.77%

CC1(C)Oc2ccc(C#N)cc2[C@H](N(Cc2ncc[nH]2)c2ccc(Cl)cc2)[C@H]1O
inactive: 1 nM 0.45% | 8.33 nM -1.34% | 100 nM 1.85% | 833.33 nM 2.7% | 10000 nM -1.77%

OCCNC1CCCc2c1[nH]c1ccc(-c3ccccc3)cc21 (stereo not given) [casin]
inactive: 1 nM -1.66% | 8.33 nM 3% | 100 nM 1.22% | 833.33 nM -2.43% | 10000 nM 14.4%
